# Active and inactive are the calls of the source.
# Legend:
# [1] = small molecules captured by biotinylated probe aFSTL3 – biochemical, small-molecule microarray, fluorescence 635/667, stem cell growth factor project, primary screen (AID 1064); settings: higher = more signal;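 note: measures binding of the biotinylated anti-FSTL3 antibody to printed compounds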
# [2] = binders from COS7 lysate, DM2A8 probe, primary screen, torsin A project, cell lysate, small-molecule microarray, fluorescence 635/667 (AID 1065); settings: higher = more signal, COS7 lysate expressing mutant human TOR1A
# [3] = small molecules captured by biotinylated probe aFGF2 – biochemical, small-molecule microarray, fluorescence 635/667, stem cell growth factor project, primary screen (AID 1067); settings: higher = more signal;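 note: measures binding of biotinylated aFGF2 protein to printed compounds on slides; z-score merges feature fluorescence and signal-to-noise across triplicate slides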
# [4] = small molecules captured by biotinylated probe aFGF10 – biochemical, small-molecule microarray, fluorescence 635/667, stem cell growth factor project, primary screen (AID 1071); settings: higher = more signal;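 note: score merges 667 nm spot intensity and signal to noise from triplicate slides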
# [5] = target: Neurogenic locus notch homolog protein 2 (Homo sapiens) (UniProt Q04721); assay: small molecules binding Notch2 protein – biochemical, small-molecule microarray, 635 nm fluorescence, stem cell growth factors, primary screen (AID 1073); settings: higher = more signal
# [6] = target: Pro-neuregulin-1, membrane-bound isoform (Homo sapiens) (UniProt Q02297); assay: small molecules binding neuregulin-1 protein – biochemical, small-molecule microarray, fluorescence 635/667, psychiatric disease protein project, primary screen (AID 1075); settings: NRG1 binding, 635 nm fluorescence, higher = more signal;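 note: score combines 667 nm spot fluorescence with signal to noise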
# [7] = test system: Neuregulin-1 EGF-like domain; assay: small molecules binding NRG1 EGF domain – biochemical, small-molecule microarray, 635 nm fluorescence, primary screen (AID 1081); settings: higher = more signal;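 note: binding of the protein to compounds printed on small-molecule microarray slides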
# [8] = FRG1 expression reporter modulators in myotubes – cell-based, C2C12 myotubes, firefly/Renilla luciferase, luminescence, FRG1 inhibition for FSHD, primary screen (AID 1084); settings: FRG1 promoter luciferase, higher = more signal, called active from +8 up or from −8 down
# [9] = small molecules captured by biotinylated probe aFST – biochemical, small-molecule microarray, fluorescence 635/667, stem cell growth factor project, primary screen (AID 1086); settings: higher = more signal;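 note: score merges 667 nm fluorescence with signal-to-noise of each printed compound spot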
# [10] = binders of probe aHhip on microarray, primary screen, stem cell growth factor project, biochemical, small-molecule microarray, fluorescence 635/667 (AID 1087); settings: higher = more signal;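 note: score merges spot fluorescence at 667nm with spot signal to noise ratio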
# [11] = test system: PRMT1 (protein arginine N-methyltransferase 1); assay: small molecules binding arginine methyltransferase PRMT1 – biochemical, small-molecule microarray, 635 nm fluorescence, primary screen (AID 1088); settings: higher = more signal;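 note: binding of Prmt1 protein to compounds spotted on small-molecule microarray slides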
# [12] = growth effects on S. cerevisiae YJM789 – YJM789 clinical isolate, OD600, 24 h, basal, primary screen (AID 1089); settings: higher = more signal, called active from +8 up or from −8 down;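 note: growth of clinical yeast isolate S. cerevisiae YJM 789 seeded 1000 cells per well; test concentration not given here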
# [13] = S. pombe growth modifiers, basal conditions – strain 972, OD600, 24 h, no modulator, primary screen (AID 1090);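 note: basal condition with compound alone and no growth modifier present; test concentration not given here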; settings: S. pombe 972 growth, higher = more signal, called active from +8 up or from −8 down
# [14] = budding yeast growth modifiers under rapamycin – strain BY4716, OD600, 96 h, primary screen (AID 1091); note: test concentration not given here; settings: S. cerevisiae BY4716 + rapamycin, higher = more signal, called active from +8 up or from −8 down
# [15] = target: Torsin-1A-interacting protein 2 (Homo sapiens) (UniProt Q8NFQ8); assay: small molecules binding lysate-expressed LULL1 – cell lysate, human LULL1 lysate, 635/667 nm fluorescence, primary screen (AID 1092); settings: small-molecule microarray, hLULL1 lysate binding, 635 nm fluorescence; higher = more signal;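 note: probe is lysate of COS7 cells overexpressing human LULL1; score merges per-feature 667 nm fluorescence with signal-to-noise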
# [16] = optical density change of DRC41 E. coli – strain DRC41, OD650, 24 h, E. coli filamentation project, primary screen (AID 1093);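 note: MC1000 strain lacking acrAB efflux and sulA so SOS filamentation is blocked; test concentration not given here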; settings: E. coli DRC41 growth, higher = more signal, called active from +8 up or from −8 down
# [17] = probe aLefty2 binding to arrayed compounds – biochemical, biotinylated probe, 635/667 nm fluorescence, primary screen (AID 1094); settings: small-molecule microarray, higher = more signal;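 note: score merges spot fluorescence near 667 nm with spot signal-to-noise ratio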
# [18] = test system: Noggin (protein binding on small-molecule microarray); assay: small molecules binding Noggin protein – biochemical, 635/667 nm fluorescence, primary screen (AID 1095); settings: 635 nm fluorescence, higher = more signal;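 note: score merges 667 nm feature fluorescence with signal to noise over triplicate slides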
# [19] = target: Neurogenic locus notch homolog protein 3 (Homo sapiens) (UniProt Q9UM47); assay: small molecules binding NOTCH3 protein – biochemical, 635/667 nm fluorescence, primary screen (AID 1096); settings: small-molecule microarray, 635 nm fluorescence, higher = more signal
# [20] = probe aEGFR binding to arrayed compounds – biochemical, biotinylated probe, 635/667 nm fluorescence, primary screen (AID 1097); settings: small-molecule microarray, higher = more signal;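 note: probe is a biotinylated anti-EGFR antibody binding compounds printed on slides; score combines fluorescence near 667 nm and signal to noise of each spot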
# Neurogenic locus notch homolog protein 2 (Homo sapiens), sequence (Q04721 whole entry, looked up, canonical isoform): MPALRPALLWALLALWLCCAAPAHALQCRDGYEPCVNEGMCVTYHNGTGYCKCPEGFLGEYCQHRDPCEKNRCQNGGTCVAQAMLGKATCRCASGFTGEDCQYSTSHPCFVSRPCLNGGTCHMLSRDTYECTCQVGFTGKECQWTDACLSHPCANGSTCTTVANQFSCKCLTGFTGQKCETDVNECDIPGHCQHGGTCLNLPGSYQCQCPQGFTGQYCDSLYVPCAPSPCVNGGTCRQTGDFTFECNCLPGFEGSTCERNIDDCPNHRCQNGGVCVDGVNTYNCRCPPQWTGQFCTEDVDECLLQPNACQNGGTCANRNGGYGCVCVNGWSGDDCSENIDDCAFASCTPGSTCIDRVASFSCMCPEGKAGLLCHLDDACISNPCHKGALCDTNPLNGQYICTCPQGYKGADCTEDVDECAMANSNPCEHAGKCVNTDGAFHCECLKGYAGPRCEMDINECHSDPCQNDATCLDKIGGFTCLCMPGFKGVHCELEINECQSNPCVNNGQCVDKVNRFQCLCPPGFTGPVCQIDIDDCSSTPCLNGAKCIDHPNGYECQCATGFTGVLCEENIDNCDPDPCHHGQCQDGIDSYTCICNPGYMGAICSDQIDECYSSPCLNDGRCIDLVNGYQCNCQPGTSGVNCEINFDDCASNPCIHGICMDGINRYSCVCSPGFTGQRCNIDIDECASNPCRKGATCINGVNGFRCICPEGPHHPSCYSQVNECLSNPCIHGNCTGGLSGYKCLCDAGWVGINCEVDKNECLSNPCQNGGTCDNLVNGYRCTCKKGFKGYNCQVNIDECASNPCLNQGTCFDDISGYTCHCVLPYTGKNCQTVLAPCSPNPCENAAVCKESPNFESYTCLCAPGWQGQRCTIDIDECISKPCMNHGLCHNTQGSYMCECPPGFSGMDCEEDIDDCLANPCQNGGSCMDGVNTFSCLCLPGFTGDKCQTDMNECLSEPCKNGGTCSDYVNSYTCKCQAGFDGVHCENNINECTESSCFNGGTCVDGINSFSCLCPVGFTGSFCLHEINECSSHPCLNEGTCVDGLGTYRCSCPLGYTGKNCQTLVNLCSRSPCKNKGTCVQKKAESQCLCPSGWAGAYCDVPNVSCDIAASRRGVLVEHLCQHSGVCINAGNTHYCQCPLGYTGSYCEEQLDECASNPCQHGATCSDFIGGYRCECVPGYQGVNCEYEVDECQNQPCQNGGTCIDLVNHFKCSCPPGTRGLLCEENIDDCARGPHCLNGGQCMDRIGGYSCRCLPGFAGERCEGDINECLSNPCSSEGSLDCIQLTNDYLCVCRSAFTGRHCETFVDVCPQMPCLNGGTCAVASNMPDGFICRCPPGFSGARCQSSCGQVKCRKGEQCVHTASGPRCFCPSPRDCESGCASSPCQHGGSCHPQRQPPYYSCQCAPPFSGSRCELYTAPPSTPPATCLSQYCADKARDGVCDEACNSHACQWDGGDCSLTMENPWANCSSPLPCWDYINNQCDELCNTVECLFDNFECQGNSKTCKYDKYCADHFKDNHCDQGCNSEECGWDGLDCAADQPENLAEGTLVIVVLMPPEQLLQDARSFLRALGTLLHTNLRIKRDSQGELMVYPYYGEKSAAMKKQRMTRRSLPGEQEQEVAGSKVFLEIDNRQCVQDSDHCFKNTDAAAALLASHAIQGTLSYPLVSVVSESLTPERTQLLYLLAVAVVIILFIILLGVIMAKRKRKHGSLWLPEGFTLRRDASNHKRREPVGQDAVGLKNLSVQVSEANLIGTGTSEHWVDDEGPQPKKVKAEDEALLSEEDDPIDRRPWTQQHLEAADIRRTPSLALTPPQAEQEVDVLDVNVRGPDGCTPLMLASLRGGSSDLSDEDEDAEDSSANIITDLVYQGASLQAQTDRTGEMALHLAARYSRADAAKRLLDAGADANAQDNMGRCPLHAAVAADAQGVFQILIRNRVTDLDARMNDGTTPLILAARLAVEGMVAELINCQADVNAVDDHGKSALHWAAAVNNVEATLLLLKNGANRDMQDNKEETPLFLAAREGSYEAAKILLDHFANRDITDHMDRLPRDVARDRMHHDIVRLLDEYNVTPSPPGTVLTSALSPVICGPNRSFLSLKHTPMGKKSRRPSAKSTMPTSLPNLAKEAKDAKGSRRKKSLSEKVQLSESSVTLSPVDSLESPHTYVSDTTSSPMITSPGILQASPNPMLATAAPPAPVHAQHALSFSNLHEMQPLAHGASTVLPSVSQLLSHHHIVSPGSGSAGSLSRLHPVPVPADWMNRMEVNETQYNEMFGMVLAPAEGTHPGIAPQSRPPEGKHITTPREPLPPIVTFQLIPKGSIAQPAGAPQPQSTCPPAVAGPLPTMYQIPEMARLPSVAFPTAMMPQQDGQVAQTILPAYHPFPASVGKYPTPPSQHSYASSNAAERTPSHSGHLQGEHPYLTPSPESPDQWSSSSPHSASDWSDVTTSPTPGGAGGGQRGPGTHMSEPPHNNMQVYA
# Neurogenic locus notch homolog protein 3 (Homo sapiens), sequence (Q9UM47 whole entry, looked up): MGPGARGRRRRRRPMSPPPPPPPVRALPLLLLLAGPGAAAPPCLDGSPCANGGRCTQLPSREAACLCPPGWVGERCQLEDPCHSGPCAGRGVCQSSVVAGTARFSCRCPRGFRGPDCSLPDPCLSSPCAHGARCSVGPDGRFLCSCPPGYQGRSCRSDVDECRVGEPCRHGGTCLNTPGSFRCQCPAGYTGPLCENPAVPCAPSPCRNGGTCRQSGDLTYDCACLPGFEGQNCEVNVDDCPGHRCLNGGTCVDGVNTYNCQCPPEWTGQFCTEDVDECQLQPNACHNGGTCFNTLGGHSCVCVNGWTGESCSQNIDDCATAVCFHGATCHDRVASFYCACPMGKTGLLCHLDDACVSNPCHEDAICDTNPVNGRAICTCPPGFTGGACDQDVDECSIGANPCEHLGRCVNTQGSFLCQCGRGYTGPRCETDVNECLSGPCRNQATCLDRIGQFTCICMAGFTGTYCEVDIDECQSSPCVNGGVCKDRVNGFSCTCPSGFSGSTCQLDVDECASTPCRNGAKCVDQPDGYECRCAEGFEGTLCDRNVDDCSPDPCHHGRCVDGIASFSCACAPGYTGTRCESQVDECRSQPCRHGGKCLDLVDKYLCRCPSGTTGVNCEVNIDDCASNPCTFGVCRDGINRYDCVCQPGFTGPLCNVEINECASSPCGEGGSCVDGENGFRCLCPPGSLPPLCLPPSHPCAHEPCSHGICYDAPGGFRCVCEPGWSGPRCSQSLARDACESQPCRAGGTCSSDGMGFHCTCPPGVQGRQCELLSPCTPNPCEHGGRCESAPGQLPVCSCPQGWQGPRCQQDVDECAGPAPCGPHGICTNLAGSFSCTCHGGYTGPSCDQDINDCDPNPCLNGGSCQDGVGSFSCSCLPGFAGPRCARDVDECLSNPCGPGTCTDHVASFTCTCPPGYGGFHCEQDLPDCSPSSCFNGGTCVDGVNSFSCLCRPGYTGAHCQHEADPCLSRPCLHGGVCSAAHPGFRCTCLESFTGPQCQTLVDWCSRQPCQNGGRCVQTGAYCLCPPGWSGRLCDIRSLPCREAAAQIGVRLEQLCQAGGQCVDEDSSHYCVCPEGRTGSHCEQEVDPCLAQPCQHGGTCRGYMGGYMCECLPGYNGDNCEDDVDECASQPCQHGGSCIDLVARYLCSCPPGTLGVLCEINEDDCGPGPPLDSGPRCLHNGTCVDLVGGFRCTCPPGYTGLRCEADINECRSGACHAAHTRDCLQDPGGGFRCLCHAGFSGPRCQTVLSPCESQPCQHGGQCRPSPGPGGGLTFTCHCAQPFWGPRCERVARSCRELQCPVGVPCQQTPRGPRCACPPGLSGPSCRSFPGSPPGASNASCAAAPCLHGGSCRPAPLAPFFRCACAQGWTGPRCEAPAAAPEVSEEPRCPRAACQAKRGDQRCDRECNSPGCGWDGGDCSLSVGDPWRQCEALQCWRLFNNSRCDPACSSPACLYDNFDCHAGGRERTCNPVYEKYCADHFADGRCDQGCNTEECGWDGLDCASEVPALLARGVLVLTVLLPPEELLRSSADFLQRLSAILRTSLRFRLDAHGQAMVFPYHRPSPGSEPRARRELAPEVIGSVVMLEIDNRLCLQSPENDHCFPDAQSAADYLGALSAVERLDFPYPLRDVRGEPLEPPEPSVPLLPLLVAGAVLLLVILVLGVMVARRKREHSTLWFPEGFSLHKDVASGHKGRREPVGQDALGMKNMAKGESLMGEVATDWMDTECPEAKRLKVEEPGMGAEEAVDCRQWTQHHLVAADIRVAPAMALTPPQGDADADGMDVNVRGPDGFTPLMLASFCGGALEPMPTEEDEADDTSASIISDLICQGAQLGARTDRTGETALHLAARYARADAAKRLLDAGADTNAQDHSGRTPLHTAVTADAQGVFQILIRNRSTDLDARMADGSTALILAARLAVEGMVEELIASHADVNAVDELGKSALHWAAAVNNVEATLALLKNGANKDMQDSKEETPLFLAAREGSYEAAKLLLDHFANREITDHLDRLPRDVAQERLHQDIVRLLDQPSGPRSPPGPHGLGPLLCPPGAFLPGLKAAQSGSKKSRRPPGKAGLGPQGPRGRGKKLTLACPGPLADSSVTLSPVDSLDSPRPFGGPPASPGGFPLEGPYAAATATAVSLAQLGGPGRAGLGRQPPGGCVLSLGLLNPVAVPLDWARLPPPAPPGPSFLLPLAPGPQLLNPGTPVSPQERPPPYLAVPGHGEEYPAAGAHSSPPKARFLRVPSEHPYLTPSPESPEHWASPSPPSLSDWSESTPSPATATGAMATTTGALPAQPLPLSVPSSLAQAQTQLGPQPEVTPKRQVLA
SMILES,composite z-score [1],composite z-score [2],composite z-score [3],composite z-score [4],composite z-score [5],composite z-score [6],composite z-score [7],z-score [8],composite z-score [9],composite z-score [10],composite z-score [11],z-score [12],z-score [13],z-score [14],composite z-score [15],z-score [16],composite z-score [17],composite z-score [18],composite z-score [19],composite z-score [20]
C=C(/C(=C/C[C@@H](OC(C)=O)c1ccc(OCCO)cc1)c1cnc2ccccc2c1)C(C)C,-0.0854,0.769,-0.073,0.164,0.205,0.213,0.946,-1.06 (inactive),0.142,-0.0645,1.26,-0.0424 (inactive),-1.56 (inactive),-0.234 (inactive),1.06,0.762 (inactive),-0.197,0.655,0.676,-0.146
CCOC(=O)C[C@H]1[C@H](OC(=O)c2cc3ccccc3oc2=O)[C@@H](NC(=O)Cc2ccc(OC)cc2)c2cc(OCCCO)ccc2N1C(=O)c1ccccc1,-0.356,0.41,-0.076,0.379,0.359,0.199,0.385,1.57 (inactive),0.164,-0.199,0.242,-0.0987 (inactive),-0.507 (inactive),0.279 (inactive),1.08,0.201 (inactive),-0.139,0.558,0.0769,-0.0174
CN1C2C=C(CCCO)C(C3C(=O)N(C(N)=O)C(=O)C32)C1c1ccc(CN2CCCC2)cc1 (stereo not given),0.0355,-0.214,-0.143,-0.0598,-0.851,-0.612,-0.24,0.75 (inactive),-0.887,0.141,-0.378,-1.64 (inactive),0.715 (inactive),-0.55 (inactive),-0.736,0.194 (inactive),-0.253,-0.354,-0.615,-0.242
CC1CC/C=C\[C@H]2OC34C=CCN(Cn5nnc6ccccc65)C(=O)[C@H]3N(C(CO)C(C)C)C(=O)[C@@H]4C2C(=O)O1 (stereo not given in full),0.0351,-0.804,-0.175,-0.266,0.145,1.22,1.42,0.298 (inactive),-0.314,0.0505,1.34,-0.973 (inactive),-1.02 (inactive),-0.931 (inactive),3.28,0.309 (inactive),0.0723,-0.772,0.113,-0.0987
COc1ccc([Si](C)(C)[C@@H]2[C@@H](CCO)O[C@]3(C(=O)N(Cc4ccc(N5C(=O)COc6ccccc65)cc4)c4ccccc43)[C@H]2C)cc1,-0.0069,0.408,-0.0474,1.24,1.18,1.01,1.17,-2.74 (inactive),0.288,0.0373,1.5,3.6 (inactive),-0.0953 (inactive),35.7 (active),2.44,0.49 (inactive),-0.0375,1.17,0.767,0.0192

# — PubChem BioAssay
